Records with an inconclusive call do not appear. Entries that show only a call come without a potency. Activity calls are given as the source filed them. The call rests on the fitted dose curve; in most records, active means well fitted inhibition curve with a large enough effect; inconclusive means small, poorly fitted or top-dose-only effect; inactive means no such curve, though single readings can be large or run the other way. Non-standard residues stand in square brackets, D forms with d. Residues, ends and D or L forms follow the SMILES beside them. *: point of attachment. Sta = CC(C)C[C@H](N)[C@@H](O)CC(=O)O; Isovaleryl = CC(C)CC(=O)*
Experiment: qHTS Screen of the MIPE 4.0 Collection Against Ewings Sarcoma (TC32) (AID 1259256); further: nearly all actives have a fitted effect of over 45% in size
Conditions: TC32 Ewing sarcoma viability, CellTiter-Glo, 48 h; series mostly up to 45.8 µM
From the text: There is a large unmet medical need for treatments for Ewing sarcoma, a pediatric sarcoma. We sought to identify compounds that inhibited Ewing sarcoma cells in vitro with the goal to then test promising drugs in two drug combinations in vitro to look for synergistic drug combinations. Promising combinations would then proceed to additional validation, including in vivo testing.
Using the NCATS developed oncology compound library called the Mechanism of Interrogation Plate (MIPE), four Ewing sarcoma cell lines were evaluated (TC32, TC71, RDES, EW8). Compounds, in a 12-point titration series, were incubated with cells for 48 hours and the read out was cell viability (CellTiter-Glo from Promega). These initial experiments were used to select appropriate concentrations of each single agent for subsequent two-drug matrix combinations such that the concentrations in the matrices would span both activity and non-activity.
Cells, in the log phase of growth, were seeded in 5 uL of RPMI plus 5% FBS, […] L-glutamine, 100 U/ml penicillin and 100 ug/ml streptomycin into 1536-well solid-bottom white tissue culture treated Greiner Bio One Plates (789173-F) using a MultiDrop Combi (Thermofisher Scientific) dispenser and a small sterile cassette. One column was media alone to be used as a :"no cells" control. The plates were then covered with sterilized stainless steel gasketed lids from Kalypsys. After allowing cells to attach for 4 hours, 23 nL of test compound or control (negative control DMSO and positive control 9.2 uM Bortezomib-final) were added from a 1536-well polypropylene compound source plate to each well using a 1536 head pin tool from Kalypsys. Cells were then incubated for 48 hours at 37C, 95% relative humidity and 5% CO2. After 48 hours, plates were removed from the incubator and 3 uL of CellTiter-Glo (Promega) was added using an Aurora Flying Reagent Dispenser Bioraptor. Plates were incubated at room temperature for 10 minutes prior to reading the luminescence on the Viewlux (PerkinElmer). The relative luciferase units are used to calculate the percent activity using the activity of DMSO in the cells and no cells columns for normalization of no inhibition and full inhibition respectively.
Potency means the concentration at half of the fitted maximal effect.

Compound | Potency
Cc1cc2c(s1)Nc1ccccc1N=C2N1CCN(C)CC1 | inactive
O=P(O)(O)C(O)(Cn1ccnc1)P(=O)(O)O | inactive
CCOC(=O)C1=C[C@@H](OC(CC)CC)[C@H](NC(C)=O)[C@@H](N)C1 | inactive
O=C(NOCC1CC1)c1ccc(F)c(F)c1Nc1ccc(I)cc1Cl | 16.6 µM (active)
CCC(C)(Oc1ccc(C2(c3ccc(OC(C)(CC)C(=O)O)cc3)CCCCC2)cc1)C(=O)O (stereo not given) | inactive
NC(=O)Cc1cccc(C(=O)c2ccccc2)c1N | 4.69 µM (active)
Cc1nccn1CC1CCc2c(c3ccccc3n2C)C1=O (stereo not given) | 13.2 µM (active)
CCOC(=O)c1c(C)n(C)c2ccc(O)cc12 | inactive
C[C@H](Cn1cnc2c(N)ncnc21)OCP(=O)(O)O | inactive
CCCCC(CC)COC(=O)C(C#N)=C(c1ccccc1)c1ccccc1 (stereo not given) | inactive
O=c1c(O)c(-c2cc(O)c(O)c(O)c2)oc2cc(O)cc(O)c12 | inactive
COc1cc2c(N3CCN(C(=O)Nc4ccc(OC(C)C)cc4)CC3)ncnc2cc1OCCCN1CCCCC1 | 18.7 µM (active)
COC(=O)C1=C(C)NC(C)=C(C(=O)OCCCN2CCC(c3ccccc3)(c3ccccc3)CC2)C1c1cccc([N+](=O)[O-])c1 (stereo not given) | 29.6 µM (active)
Cc1c(OCC(F)(F)F)ccnc1CS(=O)c1nc2ccccc2[nH]1 (stereo not given) | inactive
Oc1ccc(OCc2ccccc2)cc1 | 4.18 µM (active)
O=C(NC(Cc1cc(=O)[nH]c2ccccc12)C(=O)O)c1ccc(Cl)cc1 (stereo not given) | inactive
Clc1ccc2c(N3CCN(CCCN4CCN(c5ccnc6cc(Cl)ccc56)CC4)CC3)ccnc2c1 | inactive
CC(C)Oc1ccc2c(=O)c(-c3ccccc3)coc2c1 | inactive
CC(C)[N+]1(C)[C@@H]2CC[C@H]1CC(OC(=O)C(CO)c1ccccc1)C2 (stereo not given in full) | inactive
COc1c2occc2cc2ccc(=O)oc12 | 3.32 µM (active)

Compound | Potency
O=C(O)c1cccc(-c2noc(-c3ccccc3F)n2)c1 | inactive
N=C(N)c1ccc2cc(OC(=O)c3ccc(N=C(N)N)cc3)ccc2c1 | inactive
c1cnc2cc3c(cc2n1)C1CNCC3C1 | inactive
COC1=C(OC)C(=O)C(CCCCCCCCCCO)=C(C)C1=O | 26.4 µM (active)
O=C(O)c1cn(-c2ccc(F)cc2)c2cc(N3CCNCC3)c(F)cc2c1=O | inactive
c1ccc2[nH]c(-c3cscn3)nc2c1 | inactive
Nc1cc(C(Cl)=C(Cl)Cl)c(S(N)(=O)=O)cc1S(N)(=O)=O | inactive
CNC[C@@H](O)[C@@H](O)[C@H](O)[C@H](O)CO | inactive
CC(S)C(=O)NCC(=O)O (stereo not given) | inactive
CC(C)CC(=O)N[C@H](C(=O)N[C@H](C(=O)N[C@@H](CC(C)C)[C@@H](O)CC(=O)N[C@@H](C)C(=O)N[C@@H](CC(C)C)[C@@H](O)CC(=O)O)C(C)C)C(C)C (Isovaleryl-VV[Sta]A[Sta]-OH) | inactive
CCN(CC)C(=S)SSC(=S)N(CC)CC | inactive
CNC[C@H](O)c1ccc(O)c(O)c1 | 38.2 µM (active)
Nc1nc(N)c(N=O)c(OCC2CCCCC2)n1 | 9.35 µM (active)
Cc1cc(=O)c2c(O)c3c(O)cc(=O)c4c3c3c(cc(O)c1c23)C(C)(C)C=4O | inactive
O=c1ccc2ccc(O)c(O)c2o1 | 13.2 µM (active)
COc1cc2c(cc1OC)C1CC(=O)C(CC(C)C)CN1CC2 (stereo not given) | inactive
COc1ccccc1N1CCN(CCN(C(=O)C2CCCCC2)c2ccccn2)CC1 | inactive
C[C@@H](N)C1CCC(C(=O)Nc2ccncc2)CC1 (stereo not given in full) | inactive
COc1c(O)cc2c(c1O)[C@@H]1O[C@H](CO)[C@@H](O)[C@H](O)[C@H]1OC2=O | inactive
NCCCCNCCCN | inactive
